Of roughly 7,900 targets only a part is listed; those with a hit were picked by preference. About 0.6% of all pairs of compound and target were hits. A number with no mark means an inactive call.
Experiments:
Experiment in all cases: log2 fold change, soluble protein after heating vs DMSO (PISA); higher = thermal stabilisation; K562 cells, 10 uM, 30 min; active = over 0.2 and 3.5 SD of the protein, either way, in both replicates (recomputed)
[1] = compound: CC[C@@H]1C(=O)N(C)c2cnc(Nc3ccc(C(=O)NC4CCN(C)CC4)cc3OC)nc2N1C1CCCC1
Summary of the method: (§1)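 K562 cells at 2×10^6 cells/mL were treated for 30 min with 10 μM compound, and aliquots were heated for 3 min over 48°C-58°C before pooling. Extraction used PBS with 0.5% NP-40 at 4°C, and soluble protein was the supernatant after 21,000xg for 90 min, measured by TMTpro 16plex LC-MS/MS with channel sums equalised. Thermal stability values, relative to control samples and from duplicates, are log2 fold changes.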

volasertib = compound: CC[C@@H]1C(=O)N(C)c2cnc(Nc3ccc(C(=O)N[C@H]4CC[C@H](N5CCN(CC6CC6)CC5)CC4)cc3OC)nc2N1C(C)C [volasertib]
Summary of the method: as §1

epoxomicin = compound: CC[C@H](C)[C@@H](C(=O)N[C@@H]([C@@H](C)O)C(=O)N[C@@H](CC(C)C)C(=O)[C@]1(CO1)C)NC(=O)[C@H]([C@@H](C)CC)N(C)C(=O)C [epoxomicin]
Summary of the method: as §1

[2] = compound: CCn1c(C(=O)N(C2CC2)C2CC2)cc2c3c(ncn3C)c(Nc3cc(C)n(C)n3)nc21
Summary of the method: as §1

[3] = compound: CCn1cc(-c2ccnc3[nH]c(-c4cccc(CN(C)C)c4)cc23)c(-c2ccc(NC(=O)N(C)C)cc2)n1
Summary of the method: as §1

[4] = compound: CN(C)CC(=O)Nc1ccc2[nH]c(=O)c3ccccc3c2c1
Summary of the method: as §1

rosiglitazone = compound: CN(CCOC1=CC=C(C=C1)C[C@H]2C(=O)NC(=O)S2)C3=CC=CC=N3 (racemic) [rosiglitazone]
Summary of the method: as §1

[5] = compound: CN1C2=C(C3=C1C(=O)N(N=C3)CC4=CC(=CC=C4)N)SC(=C2)S(=O)C
Summary of the method: as §1

[6] = compound: CN1CCC(CNc2ccc3ncc(-c4cccc(OC(F)(F)F)c4)n3n2)CC1
Summary of the method: as §1

saracatinib = compound: CN1CCN(CCOc2cc(OC3CCOCC3)c3c(Nc4c(Cl)ccc5c4OCO5)ncnc3c2)CC1 [saracatinib]
Summary of the method: as §1

sotrastaurin = compound: CN1CCN(c2nc(C3=C(c4c[nH]c5ccccc45)C(=O)NC3=O)c3ccccc3n2)CC1 [sotrastaurin]
Summary of the method: as §1

alvocidib = compound: CN1CC[C@H](c2c(O)cc(O)c3c(=O)cc(-c4ccccc4Cl)oc23)[C@H](O)C1 [alvocidib]
Summary of the method: as §1

[7] = compound: CNC(=O)C1=CC=CC=C1NC2=NC(=NC=C2Cl)NC3=C(C=C(C=C3)N4CCOCC4)OC
Summary of the method: as §1

defactinib = compound: CNC(=O)c1ccc(Nc2ncc(C(F)(F)F)c(NCc3nccnc3N(C)S(C)(=O)=O)n2)cc1 [defactinib]
Summary of the method: as §1

rucaparib = compound: CNCc1ccc(-c2[nH]c3cc(F)cc4c3c2CCNC4=O)cc1 [rucaparib]
Summary of the method: as §1

[8] = compound: CNc1nc(-c2ccc3c(N)n[nH]c3c2)cc(N2C[C@@H](C(=O)NC3CCCCC3)CC[C@H]2C)n1
Summary of the method: as §1

encorafenib = compound: COC(=O)N[C@@H](C)CNc1nccc(-c2cn(C(C)C)nc2-c2cc(Cl)cc(NS(C)(=O)=O)c2F)n1 [encorafenib]
Summary of the method: as §1

[9] = compound: COC(=O)[C@H](CCSC)NC(=O)C1=C(C=C(C=C1)NC[C@H](CS)N)C2=CC=CC=C2
Summary of the method: as §1

[10] = compound: CC[C@H](C)N1C=C(C2=C(C=C(C=C21)C3=CN=C(C=C3)N4CCNCC4)C(=O)NCC5=C(C=C(NC5=O)C)C)C
Summary of the method: as §1

Tubastatin A = compound: CN1CCc2c(c3ccccc3n2Cc2ccc(C(=O)NO)cc2)C1 [Tubastatin A]
Summary of the method: as §1

UniProt Q8NEZ2, sequence (Q8NEZ2 whole entry, looked up): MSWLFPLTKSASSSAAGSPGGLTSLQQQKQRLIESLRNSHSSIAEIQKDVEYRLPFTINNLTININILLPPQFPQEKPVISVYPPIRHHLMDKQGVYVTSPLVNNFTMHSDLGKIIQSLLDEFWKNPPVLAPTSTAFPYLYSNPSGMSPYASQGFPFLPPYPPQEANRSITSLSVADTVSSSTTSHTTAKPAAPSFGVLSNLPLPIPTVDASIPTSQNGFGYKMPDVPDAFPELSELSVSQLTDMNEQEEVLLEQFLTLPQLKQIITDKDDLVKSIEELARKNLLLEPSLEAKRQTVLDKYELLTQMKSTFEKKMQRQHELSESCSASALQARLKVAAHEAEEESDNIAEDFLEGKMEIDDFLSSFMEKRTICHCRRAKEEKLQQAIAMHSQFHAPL
UniProt Q8IWA0, sequence (Q8IWA0 whole entry, looked up): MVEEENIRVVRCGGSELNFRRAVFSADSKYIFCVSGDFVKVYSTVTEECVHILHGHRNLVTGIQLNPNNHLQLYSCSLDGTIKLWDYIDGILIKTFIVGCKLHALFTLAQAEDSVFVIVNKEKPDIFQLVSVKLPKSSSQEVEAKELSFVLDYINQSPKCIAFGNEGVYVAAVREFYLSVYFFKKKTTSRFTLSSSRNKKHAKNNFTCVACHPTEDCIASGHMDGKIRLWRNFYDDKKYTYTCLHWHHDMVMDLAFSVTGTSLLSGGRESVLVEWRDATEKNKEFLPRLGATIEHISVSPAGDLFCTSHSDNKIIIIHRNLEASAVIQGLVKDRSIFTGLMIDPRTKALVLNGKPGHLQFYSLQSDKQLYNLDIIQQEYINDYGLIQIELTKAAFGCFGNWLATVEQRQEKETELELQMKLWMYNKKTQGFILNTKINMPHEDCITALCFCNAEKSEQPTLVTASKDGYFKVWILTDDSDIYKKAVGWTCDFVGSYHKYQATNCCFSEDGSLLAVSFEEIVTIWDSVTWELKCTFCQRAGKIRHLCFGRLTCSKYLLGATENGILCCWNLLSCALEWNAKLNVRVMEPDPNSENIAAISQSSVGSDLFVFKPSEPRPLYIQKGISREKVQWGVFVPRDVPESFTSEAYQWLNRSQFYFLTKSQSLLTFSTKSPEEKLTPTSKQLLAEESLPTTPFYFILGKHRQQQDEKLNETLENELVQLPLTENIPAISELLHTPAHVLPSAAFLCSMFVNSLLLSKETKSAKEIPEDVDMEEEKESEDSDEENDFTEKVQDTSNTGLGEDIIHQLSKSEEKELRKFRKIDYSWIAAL
UniProt Q9NVA4, sequence (Q9NVA4 whole entry, looked up): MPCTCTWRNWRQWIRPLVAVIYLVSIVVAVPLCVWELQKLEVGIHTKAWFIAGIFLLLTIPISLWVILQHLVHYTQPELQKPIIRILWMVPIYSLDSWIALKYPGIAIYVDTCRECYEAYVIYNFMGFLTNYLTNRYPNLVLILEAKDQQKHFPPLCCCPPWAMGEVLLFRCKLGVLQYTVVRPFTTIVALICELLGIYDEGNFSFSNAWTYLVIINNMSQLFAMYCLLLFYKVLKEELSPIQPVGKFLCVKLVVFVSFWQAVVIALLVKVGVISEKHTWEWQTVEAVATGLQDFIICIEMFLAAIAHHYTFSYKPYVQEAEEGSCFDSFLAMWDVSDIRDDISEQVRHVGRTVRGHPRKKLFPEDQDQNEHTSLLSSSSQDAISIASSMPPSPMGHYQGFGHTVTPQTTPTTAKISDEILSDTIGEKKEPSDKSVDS
UniProt Q9HCS7, sequence (Q9HCS7 whole entry, looked up): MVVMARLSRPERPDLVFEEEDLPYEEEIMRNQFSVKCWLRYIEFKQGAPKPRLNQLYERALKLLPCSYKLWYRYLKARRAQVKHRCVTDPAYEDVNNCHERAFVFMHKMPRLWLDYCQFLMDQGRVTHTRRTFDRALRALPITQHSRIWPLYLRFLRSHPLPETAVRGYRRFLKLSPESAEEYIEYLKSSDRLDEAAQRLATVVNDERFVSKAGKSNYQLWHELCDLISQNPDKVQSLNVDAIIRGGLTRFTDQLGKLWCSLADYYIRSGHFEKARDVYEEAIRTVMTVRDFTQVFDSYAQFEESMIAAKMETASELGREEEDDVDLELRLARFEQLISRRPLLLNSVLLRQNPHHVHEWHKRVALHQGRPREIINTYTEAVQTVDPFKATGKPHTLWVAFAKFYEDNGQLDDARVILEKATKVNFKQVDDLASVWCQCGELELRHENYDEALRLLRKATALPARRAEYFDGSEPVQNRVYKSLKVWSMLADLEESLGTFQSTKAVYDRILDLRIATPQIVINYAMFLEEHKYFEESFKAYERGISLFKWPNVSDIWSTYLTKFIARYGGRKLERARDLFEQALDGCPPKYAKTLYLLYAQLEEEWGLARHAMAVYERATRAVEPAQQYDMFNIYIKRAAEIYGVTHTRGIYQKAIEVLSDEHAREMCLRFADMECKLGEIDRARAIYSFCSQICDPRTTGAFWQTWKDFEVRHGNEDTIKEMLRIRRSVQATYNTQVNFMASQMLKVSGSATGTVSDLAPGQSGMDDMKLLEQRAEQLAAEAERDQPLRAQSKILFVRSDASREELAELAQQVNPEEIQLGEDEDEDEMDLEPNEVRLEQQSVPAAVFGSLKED
UniProt O95857, sequence (O95857 whole entry, looked up): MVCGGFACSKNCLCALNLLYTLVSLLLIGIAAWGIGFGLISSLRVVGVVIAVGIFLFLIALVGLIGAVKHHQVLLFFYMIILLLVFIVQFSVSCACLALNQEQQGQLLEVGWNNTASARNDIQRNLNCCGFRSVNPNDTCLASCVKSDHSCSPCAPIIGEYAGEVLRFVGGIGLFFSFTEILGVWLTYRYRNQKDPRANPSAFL
UniProt O00124, sequence (O00124 whole entry, looked up): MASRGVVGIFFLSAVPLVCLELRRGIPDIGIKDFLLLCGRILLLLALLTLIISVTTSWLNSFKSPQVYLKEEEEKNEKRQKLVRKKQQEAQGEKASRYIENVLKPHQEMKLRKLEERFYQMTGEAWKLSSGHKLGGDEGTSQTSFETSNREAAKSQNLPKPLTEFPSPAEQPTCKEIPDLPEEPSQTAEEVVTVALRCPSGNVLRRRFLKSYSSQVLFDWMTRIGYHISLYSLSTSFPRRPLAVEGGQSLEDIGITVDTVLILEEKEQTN
UniProt P57081, sequence (P57081 whole entry, looked up): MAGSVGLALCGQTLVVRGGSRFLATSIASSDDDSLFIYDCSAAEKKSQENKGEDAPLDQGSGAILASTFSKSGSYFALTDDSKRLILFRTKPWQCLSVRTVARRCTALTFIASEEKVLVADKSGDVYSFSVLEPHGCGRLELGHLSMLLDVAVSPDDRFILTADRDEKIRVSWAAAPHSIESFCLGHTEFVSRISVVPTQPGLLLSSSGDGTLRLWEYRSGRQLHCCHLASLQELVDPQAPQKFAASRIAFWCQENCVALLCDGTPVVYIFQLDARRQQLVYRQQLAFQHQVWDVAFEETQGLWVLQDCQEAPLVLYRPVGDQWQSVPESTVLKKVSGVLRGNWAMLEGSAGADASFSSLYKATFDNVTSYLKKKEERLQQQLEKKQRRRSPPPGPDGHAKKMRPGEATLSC
UniProt O60784, sequence (O60784 whole entry, looked up): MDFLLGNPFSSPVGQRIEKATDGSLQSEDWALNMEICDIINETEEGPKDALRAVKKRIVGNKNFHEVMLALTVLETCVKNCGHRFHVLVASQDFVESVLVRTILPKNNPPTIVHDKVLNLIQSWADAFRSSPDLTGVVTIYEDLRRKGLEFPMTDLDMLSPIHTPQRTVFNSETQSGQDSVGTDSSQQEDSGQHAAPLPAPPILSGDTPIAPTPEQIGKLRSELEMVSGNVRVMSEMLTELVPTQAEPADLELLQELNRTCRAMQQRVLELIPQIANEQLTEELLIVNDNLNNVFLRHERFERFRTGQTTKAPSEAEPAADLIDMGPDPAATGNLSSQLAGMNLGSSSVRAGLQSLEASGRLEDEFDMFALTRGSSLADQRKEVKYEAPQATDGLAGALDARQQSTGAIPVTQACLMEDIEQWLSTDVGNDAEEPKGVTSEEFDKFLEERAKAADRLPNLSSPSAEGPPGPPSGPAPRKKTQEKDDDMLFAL
UniProt Q8N2K1, sequence (Q8N2K1 whole entry, looked up): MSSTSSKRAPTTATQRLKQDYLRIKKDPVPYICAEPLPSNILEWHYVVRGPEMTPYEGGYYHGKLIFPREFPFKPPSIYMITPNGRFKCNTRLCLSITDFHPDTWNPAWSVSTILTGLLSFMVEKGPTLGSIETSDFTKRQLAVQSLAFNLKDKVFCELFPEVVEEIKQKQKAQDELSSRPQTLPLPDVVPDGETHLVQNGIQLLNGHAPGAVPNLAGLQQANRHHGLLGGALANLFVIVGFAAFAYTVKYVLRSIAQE
UniProt Q629K1, sequence (Q629K1 whole entry, looked up): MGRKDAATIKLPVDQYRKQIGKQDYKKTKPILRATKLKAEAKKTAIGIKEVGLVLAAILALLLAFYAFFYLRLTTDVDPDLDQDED
UniProt Q9C035, sequence (Q9C035 whole entry, looked up): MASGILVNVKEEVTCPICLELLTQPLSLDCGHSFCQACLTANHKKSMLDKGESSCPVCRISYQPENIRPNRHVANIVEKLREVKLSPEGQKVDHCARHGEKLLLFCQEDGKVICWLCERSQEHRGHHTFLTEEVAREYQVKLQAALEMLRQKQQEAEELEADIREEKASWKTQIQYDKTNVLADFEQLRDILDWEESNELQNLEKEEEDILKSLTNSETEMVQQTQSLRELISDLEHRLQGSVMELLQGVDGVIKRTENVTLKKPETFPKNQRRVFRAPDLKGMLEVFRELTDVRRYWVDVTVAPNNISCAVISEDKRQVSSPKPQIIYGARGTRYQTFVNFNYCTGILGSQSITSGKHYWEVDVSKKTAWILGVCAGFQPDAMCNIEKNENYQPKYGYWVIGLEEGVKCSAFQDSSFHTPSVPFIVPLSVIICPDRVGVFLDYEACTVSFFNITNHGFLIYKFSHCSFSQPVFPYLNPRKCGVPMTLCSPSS

Row | Target | log2 fold change [1] | log2 fold change (volasertib) | log2 fold change (epoxomicin) | log2 fold change [2] | log2 fold change [3] | log2 fold change [4] | log2 fold change (rosiglitazone) | log2 fold change [5] | log2 fold change [6] | log2 fold change (saracatinib) | log2 fold change (sotrastaurin) | log2 fold change (alvocidib) | log2 fold change [7] | log2 fold change (defactinib) | log2 fold change (rucaparib) | log2 fold change [8] | log2 fold change (encorafenib) | log2 fold change [9] | log2 fold change [10] | log2 fold change (Tubastatin A)
1 | TTC33 (UniProt Q6PID6) | 0.038 | -0.027 | 0.049 | 0.012 | -0.449 (active) | -0.075 | 0.035 | -0.048 | 0.138 | -0.103 | 0.009 | 0.041 | 0.012 | 0.013 | -0.008 | -0.152 | -0.014 | 0.054 |  | 
2 | WDR4 isoform 3 (UniProt P57081) |  |  | 0.017 |  | -0.044 |  | 0.142 |  | -0.036 |  | 0.098 |  |  |  |  |  |  |  |  | 
3 | WDR75 (UniProt Q8IWA0) |  | -0.153 | -0.156 |  |  | -0.073 | -0.061 | 0.166 |  | -0.109 |  | 0.147 |  | 0.144 |  | 0.162 |  | -0.197 | -0.041 | 0.173
4 | TSPAN13 (UniProt O95857) |  | 0.098 | -0.148 | 0.097 | -0.098 | 0.512 (active) | 0 | -0.036 | -0.003 | -0.055 | 0.044 | -0.305 | 0.054 | -0.104 |  | -0.029 |  | -0.291 | -0.083 | -0.11
5 | WARS1 (UniProt G3V339) |  |  | -0.238 |  |  |  |  |  |  |  |  |  |  |  |  |  |  |  |  | 
6 | USP48 (UniProt Q86UV5) | -0.159 |  |  | -0.045 |  |  | 0.101 |  |  |  | -0.123 |  | -0.045 |  | -0.102 |  | 0.318 |  | 0.059 | 
7 | U2AF1L5 (UniProt P0DN76) | -0.289 |  |  | -0.303 |  | 0.138 | 0.04 | 0.112 |  | -0.013 |  |  | 0.084 | -0.409 | 0.236 | -0.023 | 0.23 | 0.107 | 0.045 | 0.072
8 | TRIM23 (UniProt P36406) | 0.013 |  |  | -0.059 | -0.089 | 0.025 | -0.231 | -0.116 | -0.228 | 0.033 | 0.075 | -0.034 | -0.049 | -0.004 | 0.057 | 0.035 | 0.012 | -0.039 | 0.049 | 0.032
9 | XAB2 (UniProt Q9HCS7) |  |  | 0.019 |  |  |  |  | 0.026 |  | 0.052 |  |  |  |  |  | 0.073 |  |  |  | 
10 | TTC26 |  |  |  |  |  | -0.088 | 0.068 |  |  |  |  |  |  | 0.265 |  |  |  | 0.144 |  | -0.033
11 | TOM1 (UniProt O60784) |  |  | 0.094 | 0.035 | -0.072 |  | 0.019 |  | -0.664 (active) |  | -0.033 |  | -0.113 |  |  |  |  |  |  | 0.002
12 | UTP3 (UniProt Q9NQZ2) | 0.067 | -0.012 | -0.376 | -0.007 | 0.236 | -0.052 | -0.41 | 0.165 | 0.092 | 0.232 | -0.1 | 0.173 | 0.094 | 0.104 | 0.238 | -0.106 | 0.23 | 0.051 |  | 0.067
13 | UBE2J2 isoform 3 (UniProt Q8N2K1) | -0.07 | -0.157 | 0.254 | 0.047 | -0.418 | 0.04 | 0.068 | -0.055 | 0.122 | 0.07 | 0.044 | -0.226 | -0.114 | -0.061 | 0.081 | 0.055 | 0.014 | -0.053 |  | 0.091
14 | UTP20 (UniProt O75691) |  | 0.093 | -0.355 | 0.105 |  |  |  |  |  |  |  |  | -0.051 |  |  |  |  |  |  | -0.028
15 | TSC2 (UniProt P49815) | -0.062 | -0.23 | -0.01 | -0.295 | 0.016 |  | -0.052 |  | -0.041 |  | -0.085 | -0.134 | -0.603 |  | -0.097 |  | 0.042 |  |  | 0.437
16 | WARS1 (UniProt G3V5U1) | -0.03 |  | -0.237 |  |  |  | 0.554 |  |  |  | 0.315 |  |  |  | 0.228 |  | -0.451 |  |  | 
17 | TRPT1 isoform 4 (UniProt Q86TN4) | 0.084 |  |  | 0.071 |  |  |  |  |  |  | -0.208 |  | -0.069 |  | 0.101 |  | 0.036 |  |  | 
18 | TRIQK (UniProt Q629K1) |  |  | -0.02 |  |  |  | 0.039 | -0.04 |  | -0.014 | -0.112 | 0.011 |  |  |  | -0.045 |  |  |  | -0.094
19 | WEE1 (UniProt P30291) |  | 0.07 | 0.203 | 0.003 | -0.209 | -0.103 | 0.072 | 0.046 | 0.195 | 0.068 | 0.007 | 0.084 | 0.075 | -0.029 |  | -0.052 |  | 0.082 | -0.028 | 0.117
20 | UBA52 (UniProt P62987) | 0.227 | 0.572 | -0.29 | 0.071 | 0.351 | -0.256 | -0.151 |  | 0.369 |  | -0.029 | 0.339 | -0.008 | 0.221 | 0.421 |  | 0.152 | 0.08 |  | -0.004
21 | TMEM219 (UniProt Q86XT9) |  | -0.111 | 0.035 | 0.002 | 0.037 | 0.094 | 0.078 | -0.085 | -0.029 | 0.261 | 0.03 | -0.12 | -0.016 | -0.185 |  | 0.176 |  | -0.093 | 0.033 | -0.059
22 | TXNRD1 isoform 7 (UniProt Q16881) | 0.054 | -0.106 | 0.155 | -0.001 | -0.501 | -0.074 | 0.024 | 0.101 | -0.028 | -0.202 | 0.019 |  | -0.364 | -0.194 | 0.263 | 0.065 | -0.085 | 0.062 |  | 
23 | TMEM184C (UniProt Q9NVA4) | -0.03 |  | 0.087 |  | 0.08 | -0.013 | 0.088 | -0.237 | -0.492 (active) | 0.022 | 0.139 | -0.123 |  | -0.049 | 0.028 | -0.182 | 0.051 | 0.118 | 0.033 | 0.022
24 | UBAP2L (UniProt F8W726) | 0.077 | -0.002 |  | 0.008 | 0.025 |  | 0.123 |  | -0.027 |  |  |  | -0.05 |  | -0.006 |  | -0.021 |  | -0.094 | -0.039
25 | TRIM5 (UniProt Q9C035) |  |  | 0 | 0.017 |  | -0.005 |  | 0.25 |  | -0.429 | 0.103 | -0.048 | -0.093 | -0.108 |  | -0.017 |  | 0.019 |  | -0.102
26 | UBXN8 (UniProt O00124) | 0.081 | -0.179 | 0.073 |  | -0.039 | -0.051 | 0.259 | 0.147 | -0.297 | -0.054 | 0.027 | 0.102 |  | 0.065 | -0.568 (active) | -0.112 | 0.094 | -0.095 |  | -0.144
27 | TVP23C (UniProt Q96ET8) | 0.097 | 0.068 |  | 0.039 | -0.019 | -0.025 |  | 0 | -0.033 | 0.025 |  | -0.135 | 0.042 | 0.039 | -0.205 | 0.015 | 0.129 | 0.067 |  | 0
28 | VPS37A (UniProt Q8NEZ2) |  | -0.707 (active) | 0.045 | -0.001 | -0.068 | 0.165 | 0.021 | 0.025 | 0.054 | -0.043 | -0.087 | 0.015 | 0.07 | -0.164 |  | 0.065 |  | 0.138 | 0.085 | 0.002
29 | TOM1L2 (UniProt Q6ZVM7) |  |  | -0.035 | 0.09 |  | 0.127 |  | -0.071 |  | -0.02 | -0.091 | -0.357 (active) | -0.102 | -0.072 |  | -0.05 |  | 0.058 | -0.025 | 

Reference: the supplement of paper PMC10849652
